Inconclusive results are not listed. A call without a number means that no potency is given here. Values without a mark were called inactive. Calls of active or inactive are those of the source. The call rests on the fitted dose curve; in most records, active means well fitted inhibition curve with a large enough effect; inconclusive means small, poorly fitted or top-dose-only effect; inactive means no such curve, though single readings can be large or run the other way.
Experiments:
[1] = system: Zika virus NS2B-NS3 protease (unlinked complex); test: Primary screen GU Rhodamine qHTS for Zika virus inhibitors: Unlinked NS2B-NS3 protease assay (AID 1347159); further: nearly all actives have a fitted effect of over 60% in size
Procedure, shortened: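 Compounds, tested up to 114 microM, were incubated for 15 minutes with 25 nM unlinked NS2B-NS3 protease at pH 8.0. Cleavage of 1.5 microM Rhodamine110 substrate was then followed by fluorescence for 15 minutes.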

[2] = system: Zika virus NS2B-NS3 protease (linked construct); test: Primary screen NINDS Rhodamine qHTS for Zika virus inhibitors (AID 1347160); further: nearly all actives have a fitted effect of over 55% in size
Procedure, shortened: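 Percent inhibition, normalized to uninhibited and enzyme-free controls, is fitted to a 4-parameter Hill equation. Fluorescence change comes from a 15-min cleavage of 1.5 microM bis-peptide Rhodamine110 substrate by 25 nM linked NS2B-NS3 at room temperature.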

[3] = system: Zika virus NS2B-NS3 protease (linked); test: 384 well plate NINDS AMC confirmatory qHTS for Zika virus inhibitors (AID 1347163); details: Recombinant NS2B-NS3 protease, Ac-VKTGKR-AMC fluorescence; further: potency means the concentration at half of the fitted maximal effect; nearly all actives have a fitted effect of over 50% in size
Procedure, shortened: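 Linked NS2B-NS3 protease (final 5 nM, 30 nM or 60 nM) was preincubated with compounds (final up to 1 mM) for ~15 minutes. Ac-VKTGKR-AMC substrate (final 30 microM) then reacted for 25 minutes at room temperature in the dark. Fluorescence (ex 355/em 460 nm) was normalized to no-enzyme and no-inhibitor controls.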

[4] = Confirmatory screen NINDS Rhodamine qHTS for Zika virus inhibitors (AID 1347161);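 further: purified Zika NS2B-NS3 protease with linked NS2B cofactor domain and Rhodamine110 peptide substrate; series mostly up to about 110 µM; nearly all actives have a fitted effect of over 60% in size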
Procedure, shortened: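 Kinetic fluorescence (Ex 480 nm, Em 540 nm) over 15 min with 1.5 microM Rhodamine110 peptide and 25 nM linked protease.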

**Q.** With `COC1CC(OC2CCC3(C=O)C(CCC4C3CCC3(C)C(C5=CC(=O)OC5)CCC43O)C2)OC(C)C1OC1OC(CO)C(O)C(O)C1O` (stereo unspecified) as the compound, how does the Potency [1] read?
**A.** inactive

**Q.** What about the Potency [2] of the same compound?
**A.** inactive

**Q.** With `COC1=CC(=O)O[C@@H](/C=C/c2ccccc2)C1` as the compound, how does the Potency [1] read?
**A.** inactive

**Q.** And the Potency [2]?
**A.** inactive

**Q.** With `C[C@@]12C[C@@H](c3ccoc3)OC(=O)C1CC[C@]1(C)[C@H]2[C@H]2C=C[C@]1(O)C(=O)O2` (stereo partly specified) as the compound, how does the Potency [1] read?
**A.** inactive

**Q.** And the Potency [2]?
**A.** inactive

**Q.** Which results are given for `CCc1[nH]c2ccc(OC)cc2c1CCN(C)C`?
**A.** Potency [1]: inactive; Potency [2]: inactive

**Q.** Which Potency [1] does the source give for `COC1CC(OC2CCC3(C)C(=CCC4C3CCC3(C)C(C(C)OC5OC(COC6OC(CO)C(O)C(O)C6O)C(O)C(O)C5O)CCC43O)C2)OC(C)C1OC1OC(C)C(O)C(OC)C1O` (stereo unspecified) here?
**A.** inactive

**Q.** What about the Potency [2] of the same compound?
**A.** inactive

**Q.** With `CC(C)=C1CC[C@]23CO[C@H](C2)[C@@](O)(C(=O)O)CCC13` (stereo partly specified) as the compound, how does the Potency [1] read?
**A.** inactive

**Q.** What about the Potency [2] of the same compound?
**A.** inactive

**Q.** For `O=C(O)c1ccnc2cc(C(OCCN3CCCCC3)c3ccccc3Cl)[nH]c12` (stereo unspecified), which Potency [2] is on record?
**A.** inactive

**Q.** With `COC(=O)N1CCN(C(=O)Cc2ccc(Cl)c(Cl)c2)[C@@H](CN2CCCC2)C1` as the compound, how does the Potency [1] read?
**A.** inactive

**Q.** What about the Potency [2] of the same compound?
**A.** inactive

**Q.** For `CN1C(=O)c2ccccc2NC(=O)[C@]12O[C@@H]2c1ccccc1`, which Potency [1] is on record?
**A.** inactive

**Q.** And the Potency [2]?
**A.** inactive

**Q.** With `OCCCCC#Cc1cncc(OC[C@@H]2CCN2)c1` as the compound, how does the Potency [1] read?
**A.** inactive

**Q.** What about the Potency [2] of the same compound?
**A.** inactive

**Q.** For `CN(C)[C@@H]1C(=O)C(C(N)=O)=C(O)[C@@]2(O)C(=O)C3=C(O)c4c(O)ccc(Cl)c4[C@@](C)(O)[C@H]3C[C@@H]12`, which Potency [3] is on record?
**A.** 562 nM (active)

**Q.** For `CC1=C2C(=O)C3[C@@H](CC=C4C[C@@H](O)CC[C@@]43C)[C@@H]2CC[C@]12O[C@@H]1C[C@H](C)CN[C@H]1[C@H]2C` (stereo partly specified), which Potency [1] is on record?
**A.** inactive

**Q.** And the Potency [2]?
**A.** inactive

**Q.** Which Potency [1] does the source give for `Cc1cccc(NC(=O)N[C@@H]2N=C(c3ccccc3)c3ccccc3N(C)C2=O)c1` here?
**A.** inactive

**Q.** And the Potency [2]?
**A.** inactive

**Q.** With `CC12CCC3C(CCC4(O)CC(O)CCC34C=O)C1(O)CCC2C1=CC(=O)OC1` (stereo unspecified) as the compound, how does the Potency [2] read?
**A.** inactive

**Q.** With `CC(C)(O)[C@H]1O[C@H]2CC[C@@]3(C)[C@@](O)(CC[C@H]4Cc5c([nH]c6ccccc56)[C@@]43C)C2=CC1=O` as the compound, how does the Potency [2] read?
**A.** inactive

**Q.** Which Potency [1] does the source give for `CN(C(=O)Cc1ccccc1)C(CN1CCCC1)c1ccccc1` (stereo unspecified) here?
**A.** inactive

**Q.** What about the Potency [2] of the same compound?
**A.** inactive

**Q.** For `C[C@H]1C(=O)O[C@H]2[C@H](O)[C@]34C5OC(=O)[C@]3(O[C@@H]3OC(=O)[C@H](O)C34[C@H](C(C)(C)C)[C@H]5O)C12O` (stereo partly specified), which Potency [1] is on record?
**A.** inactive

**Q.** What about the Potency [2] of the same compound?
**A.** inactive

**Q.** Which Potency [1] does the source give for `COc1cc2c(cc1OC)[C@@]13CCN4CC5=CCO[C@H]6CC(=O)N2[C@H]1[C@H]6[C@H]5C[C@H]43` here?
**A.** inactive

**Q.** What about the Potency [2] of the same compound?
**A.** inactive

**Q.** With `C=CC(C)(O)CC/C=C(\C)C(=O)O[C@H]1[C@H](O)[C@@H](CO)O[C@@H](OC(=O)[C@]23CCC(C)(C)CC2C2=CCC4[C@@]5(C)CC[C@H](O[C@@H]6O[C@H](CO[C@@H]7OC[C@H](O)[C@H](O)[C@H]7O[C@@H]7OC[C@@H](O)[C@H](O)[C@H]7O)[C@@H](O)[C@H](O)[C@H]6O)C(C)(C)C5CC[C@@]4(C)[C@]2(C)CC3)[C@@H]1OC1OC(C)C(O[C@@H]2OC[C@@H](O)[C@H](O[C@@H]3OC[C@@H](O)[C@H](O)[C@H]3O)[C@H]2O)C(O)C1O` (stereo partly specified) as the compound, how does the activity change, negative = inhibition [1] read?
**A.** 50.7% [at 19.1 µM]

**Q.** What about the activity change, negative = inhibition [2] of the same compound?
**A.** 33.2% [at 10.7 µM]

**Q.** For `COC1CC(O[C@H]2CC[C@]3(C=O)C4CC[C@]5(C)[C@@H](C6=CC(=O)OC6)CC[C@]5(O)[C@@H]4CC[C@]3(O)C2)OC(C)C1O[C@@H]1O[C@H](CO)[C@@H](O)[C@H](O)[C@H]1O` (stereo partly specified), which Potency [1] is on record?
**A.** inactive

**Q.** What about the Potency [2] of the same compound?
**A.** inactive

**Q.** Which Potency [1] does the source give for `COC(=O)[C@@]12C(=O)C(C)C(=O)[C@]1(C)C(C)=C[C@H]1[C@]3(C=O)CC[C@H](OC(C)=O)C(C)(C)[C@H]3CC[C@@]12C` (stereo partly specified) here?
**A.** inactive

**Q.** And the Potency [2]?
**A.** inactive

**Q.** For `O=C1OC2(c3cc(Br)c(O)cc3Oc3c2cc(Br)c(O)[c]3[Hg])c2ccccc21` (stereo unspecified), which Potency [4] is on record?
**A.** inactive

**Q.** Which results are given for `CC(C)[C@@H](CN1CC[C@@](C)(c2cccc(O)c2)[C@@H](C)C1)NC(=O)[C@H]1Cc2ccc(O)cc2CN1`?
**A.** Potency [1]: inactive; Potency [2]: inactive

**Q.** For `CCCCCCn1c(=O)c(C(=O)Nc2ccc(C(=O)OCCC)cc2)c(O)c2ccccc21`, which activity change, negative = inhibition [1] is on record?
**A.** -4.23% [at 19.1 µM]

**Q.** What about the outcome [2] of the same compound?
**A.** inactive [at 10.7 µM]

**Q.** Which Potency [2] does the source give for `CC(=O)O[C@H]1C[C@@H](OC(C)=O)C(C)(C)C2C[C@@H](O)[C@]3(C)C(CC[C@@]4(C)[C@H](C5=CC(=O)OC5O)C[C@H]5O[C@]543)[C@]21C` (stereo partly specified) here?
**A.** inactive

**Q.** Which results are given for `Oc1ccc2c3c1O[C@H]1[C@H](N(CCCl)CCCl)CC[C@@]4(O)[C@@H](C2)N(CC2CC2)CC[C@]314`?
**A.** activity change, negative = inhibition [1]: -3.74% [at 19.1 µM]; outcome [2]: inactive [at 10.7 µM]

**Q.** With `Cc1cc(C(=O)CN2CCCC2)c(C)n1-c1ccc(F)cc1` as the compound, how does the Potency [1] read?
**A.** inactive

**Q.** What about the Potency [2] of the same compound?
**A.** inactive

**Q.** With `CC(=O)OC1CC(O)C(C)(C)C2CC(OC(C)=O)C3(C)C(CCC4(C)C(c5ccoc5)C(=O)C5OC543)C12C` (stereo unspecified) as the compound, how does the Potency [1] read?
**A.** inactive

**Q.** And the Potency [2]?
**A.** inactive

**Q.** What does the source list for `C1=C2CCCN[C@H]2[C@@H]2C[C@H]1[C@H]1CCCCN1C2`?
**A.** Potency [1]: inactive; Potency [2]: inactive

**Q.** For `C=C[C@H]1CN2CC[C@H]1C[C@@H]2[C@@H](O)c1ccnc2ccccc12`, which Potency [1] is on record?
**A.** inactive

**Q.** What about the Potency [2] of the same compound?
**A.** inactive

**Q.** Which results are given for `CO[C@@H]1[C@H](O)[C@@H](O[C@@H]2C[C@H]3CC[C@@H]4C(CC[C@]5(C)[C@@H](C6=CC(=O)OC6)CC[C@]45O)[C@@]3(C)[C@H](O)C2)O[C@H](C)[C@@H]1O[C@@H]1O[C@H](CO)[C@@H](O)[C@H](O)[C@H]1O` (stereo partly specified)?
**A.** Potency [1]: inactive; Potency [2]: inactive

**Q.** What does the source list for `C[C@H](NC(=O)Cc1cc(F)cc(F)c1)C(=O)N[C@@H]1N=C(c2ccccc2)c2ccccc2N(C)C1=O`?
**A.** Potency [1]: inactive; Potency [2]: inactive

**Q.** Which results are given for `Clc1ccc(OCC2=NCCN2)cc1Cl`?
**A.** Potency [1]: inactive; Potency [2]: inactive

**Q.** With `CN1C(=O)N(c2ccc(C#N)c(C(F)(F)F)c2)C(=O)[C@]1(CO)c1ccccc1` as the compound, how does the Potency [1] read?
**A.** inactive

**Q.** And the Potency [2]?
**A.** inactive

**Q.** With `CCN1C[C@]2(COC)[C@H](O)C[C@H](OC)[C@]34[C@@H]5C[C@]6(O)[C@H](OC(=O)c7ccccc7)[C@@H]5[C@@](O)([C@H]([C@H](OC)[C@H]23)[C@@H]14)[C@@H](O)[C@@H]6OC` as the compound, how does the Potency [2] read?
**A.** inactive

**Q.** Which Potency [1] does the source give for `N#CC(OC1OC(COC2OC(CO)C(O)C(O)C2O)C(O)C(O)C1O)c1ccccc1` (stereo unspecified) here?
**A.** inactive

**Q.** What about the Potency [2] of the same compound?
**A.** inactive

**Q.** Which Potency [1] does the source give for `CC(CCc1ccc(O)cc1)O[C@@H]1O[C@H](CO[C@H]2OC[C@](O)(CO)[C@H]2O)[C@@H](O)[C@H](O)[C@H]1O` (stereo partly specified) here?
**A.** inactive

**Q.** And the Potency [2]?
**A.** inactive

**Q.** For `C/C=C(\C)C(=O)OC1CC2C(C)(C)OC(=O)CC(OC(C)=O)C2(C)C2CC(OC(=O)C(C)C)C3(C)C(c4ccoc4)CC4OC43C12C` (stereo unspecified), which Potency [1] is on record?
**A.** inactive

**Q.** And the Potency [2]?
**A.** inactive

**Q.** What does the source list for `C[C@@H]1C(=O)O[C@H]2[C@H](O)[C@@]34[C@@H]5OC(=O)[C@@]3(O[C@@H]3OC(=O)[C@@H](O)[C@@]34[C@H](C(C)(C)C)[C@H]5O)[C@@]12O`?
**A.** Potency [1]: inactive; Potency [2]: inactive
